In PubChem BioAssay (NCATS):
Results filed as inconclusive are left out. Calls follow the shape of the dose curve; as a rule, active = well fitted curve in either direction with a large enough effect (not every such curve was filed as active); inconclusive = small, poorly fitted or top-dose-only effect, or another doubt; inactive = flat fitted curve, though single readings scatter.

Experiment: NFAT Signaling Pathway (AID 444)
Conditions: Jurkat NFAT-bla M1, carbachol, beta-lactamase ratio, 5 h; at 17.2 µM (top of the series) unless noted
From the text: NCGC Assay Overview: The nuclear factor of activated T cells (NFAT) family of transcription factors has been found primarily in most immune system cells and some other non-immune cells. NFAT plays the immunomodulatory role, primarily in T-cell activation and differentiation. NFAT target genes are also involved in the regulation of apoptosis and differentiation in non-immune cell types. The NFAT sequence was engineered to the upstream of the ?-lactamase reporter gene and transfected into Jurkat cells with co-transfection of muscarinic receptor1 [provided by Invitrogen Corp]. When an extracellular stimulus, such as carbachol, binds to the GPCR M1 receptor, it stimulates a signaling cascade that activates NFAT response element and ?-lactamase expression by phosphorylating the NFAT binding protein. This cell based ?-lactamase reporter gene assay can accurately monitor any changes occurring along the NFAT pathway, and can be used for screening small molecule inhibitor or activator upon activation by carbachol EC50 concentration. A small molecular library were screened in a titration series resulting in AC50s (can be either IC50s or EC50s).
NCGC Assay Protocol Summary: The cells were prepared in RPMI 1640 medium containing 0.1% dialyzed FBS and 25 mM HEPES at 1.6 x 10^6cell/ml. The assay was performed in 1536-well plate format as follows: 5 ul of cell preparation 23 nl of compounds 1ul of carbachol (final concentration 1 uM) Briefly centrifuge the plates and incubate at 37 °C for 5 hours 1 ul of CCF4 dye mixture Incubate the plates at RT for 1 hour Read the plate in EnVision plate reader (Ex= 405nm, and Em1=460nm and Em2=530nm). The %Activity was determined from the ratio of 460nm/530nm. Data normalization and AC50 calculations were accomplished using GeneData software.
% is scaled to controls: 0 for no effect and ±100 for the full control effect.

Activity change, negative = inhibition, inactive:
CCOC(=O)C1CSc2[nH]c(=O)sc2C1c1ccccc1 (stereo not given) -1.24%
CC(=O)NC1(C(F)(F)F)C(=O)Nc2c1c(=O)n(C)c(=O)n2C (stereo not given) 7.97%
COc1cccc(C(=O)NCC(=O)n2nc(C)cc2C)c1 -4.99%
Cc1[nH]nc2c1C(CCc1ccccc1)C(C#N)=C(N)O2 (stereo not given) 10.3%
CCOC(=O)c1c(CN2CCN(C)CC2)n(C)c2cc(Br)c(OC)cc12 20.5%
COCCN(Cc1ccccc1)P(=O)(O)c1ccccc1OCC(=O)O -4.16%
C=CCN=C(NC#N)SCCc1ccccc1 7.9%
CCC(C(=O)Nc1ncn[nH]1)(C(F)(F)F)C(F)(F)F -11.9%
Cc1nc(NS(=O)(=O)c2ccccc2)sc1NC(=O)OC(C)C -1.13%
Cc1cc(=O)oc(C)c1C(=O)NCCN1CCOCC1 7.8%
COc1ccc(N(CN2C(=O)C3C4C=CC(C4)C3C2=O)C(=O)c2ccco2)cc1 (stereo not given) 12.6%
N#CCCN(CCC#N)c1nnc(-c2ccccc2)s1 -5.89%
Cc1nnc2n(C3CCCCC3)c(=O)c3c4c(sc3n12)COC(C)(C)C4 5.64%
COc1ccc(-n2c(=O)c(CCc3ccccc3)nc3cnc(N4CCNCC4)nc32)cc1 7.43% [at 7.69 µM]
CCOc1ccc(-c2nnc3sc(-c4ccccc4OC)nn23)cc1 -19.8%
N=c1ncn(CC(O)CN2CCOCC2)c2nc(N3CCOCC3)[nH]c12 (stereo not given) -3.22%
C/C(=N\O)c1c(C)c2ccccc2n1C -14.1%
CCN1CCC[C@@H]1CNC(=O)c1c(O)c(Cl)cc(Cl)c1OC 2.12% [at 38 µM]
CCCC1CC(=O)OC1(C)C(=O)CSc1n[nH]c(-c2ccccc2)n1 (stereo not given) 8.59%
COC1=CC(=O)CC(C)C12Oc1c(Cl)c(OC)cc(OC)c1C2=O (stereo not given) -12.3%
CCC(CC)n1[nH]c(=O)cc1N 14.2%
CC(=O)Nc1ccc(Oc2ccc3nc(C)[nH]c3c2)cc1 0.827%
CC(=O)O[C@@H]1C[C@]2(C)[C@H](C[C@@H](O)[C@H]3[C@@]4(C)CC[C@@H](O)[C@@H](C)[C@@H]4CC[C@@]32C)/C1=C(\CCC=C(C)C)C(=O)O -0.766% [at 38 µM]
COc1ccc(OCC(O)CN2C(=O)NC(C)(C)C2=O)cc1 (stereo not given) 0.93%
Cc1ccc(C(=O)C2C(c3cccs3)NC(=O)NC2(O)C(F)(F)F)cc1 (stereo not given) 8.36%
CC1CCN(c2ncnc3c2cnn3Cc2ccc(Cl)cc2)CC1 -2.2%
CC1(C)Cc2[nH]c(=S)c(C#N)cc2CO1 -8.3%
CCOC(=O)CSC1=C(C#N)C(c2ccc(OC)cc2)C2=C(CC(C)(C)CC2=O)N1 (stereo not given) 7.5%
O=C(NCCCn1ccnc1)C(Cc1ccccc1)N1C(=O)c2ccccc2C1=O (stereo not given) 7.45%
O=C(NCCN1CCOCC1)c1ccc(=O)oc1 8.89%
COc1cc(N2CCCC2)c(OC)cc1/C=c1/sc2nc3ccccc3n2c1=O -23%
O=S(=O)(N[C@@H]1C[C@H]2CC[C@@H]1C2)c1cccs1 -11.3%
Nc1nonc1-c1noc(-c2ccccc2)n1 -13.1%
COc1cccc(-c2nnc3sc(-c4ccccc4)nn23)c1 -8.12%
COc1ccc(-c2cc(=O)[nH]c(=O)[nH]2)cc1 -4.97%
Cc1cc(C)n(C(=O)CNC(=O)c2ccc3c(c2)OCCO3)n1 -6.13%
CCOC(=O)CSc1nnc(C)c(=O)[nH]1 -0.387%
O=c1[nH]cnc2c1cnn2Cc1ccccc1 -7.78%
COC(=O)c1ccc(C2/C(=C(\O)c3cccc(OC)c3)C(=O)C(=O)N2CCCN2CCOCC2)cc1 (stereo not given) -2.61%
Cc1sccc1C1C(C#N)=C(N)SC(N)=C1C#N 15%
